To fix the notation:
B1: Caulobacter ParB omega fusion; a variant is named by its letters at X, in order, B8GW30 (parent)
chain: MESVVVGEPGMSEGRRGLGRGLSALLGEVDAAPAQAPGEQLGGSREAPIEILQRNPDQPRRTFREEDLEDLSNSIREKGVLQPILVRPSPDTAGEYQIVAGERAWRAAQRAGLKTVPIMVRELDDLAVLEIGIIENVQRADLNVLEEALSYKVLMEKFERTQENIAQTIGKSXSHVANXMRLLXLPDEVQSYLVSGELTAXHARAIAAAADPVALAKQIIEGGLSVRETEALARKAPNLSAGKSKGGRPPRVKDTDTQALESDLSSVLGLDVSIDHRGSTGTLTITYATLEQLDDLCNRLTRGI

Over roughly 81,000 sequences, “one-hybrid fitness for binding parS DNA” has its median near -0.17; the highest 2% begin near 0.51. For the sample, the highest values were picked, then their nearest neighbours and some sequences at random. Bounds are passed on as bounds.

The variants in the assay derive from B1. As to the kind of experiment: one-hybrid fitness for binding parS DNA (scaled: cognate 1, non-cognate 0); higher = stronger binding. Conditions: with parS DNA site. The method, boiled down:
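Values were rescaled so that cognate is 1 and non-cognate is 0. Each is a fitness, the log change in a variant's read ratio to wild type from Illumina reads of plasmids before and after selection, with three replicate libraries pooled and variants under 10 reads dropped. Selection of the Caulobacter ParB libraries, four specificity codons randomised, used E. coli USO with a HIS3 reporter, site 19 bp from the promoter, on M9-minus-histidine with 0.1 mM IPTG and 5 mM 3-AT for 48 hours at 37°C.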
For METI, the “one-hybrid fitness for binding parS DNA” value is not above 0.2.
As to RVLF, the “one-hybrid fitness for binding parS DNA” value stood at 0.259.
The result for RVCC reads 0.966; that for RVRP, not above 0.2.
The result for RVCP reads not above 0.2.
The result for RVLK reads not above 0.2; that for RVYC, 0.991; that for RVRC, 0.851.
With RVRH, the “one-hybrid fitness for binding parS DNA” value amounted to 0.203.
Turning to RVLC, the “one-hybrid fitness for binding parS DNA” value amounted to 0.958.
For RVYQ the value was not above 0.2.
The result for RVYM reads 0.314; that for RVCN, 0.438; that for MFWG, not above 0.2.
The result for QASK reads not above 0.2; that for RCDK, not above 0.2.
QSQF: the “one-hybrid fitness for binding parS DNA” value is not above 0.2.
With PAVG, the “one-hybrid fitness for binding parS DNA” value is not above 0.2.
The result for THLD reads not above 0.2; that for KYFM, not above 0.2.
The result for RVHM reads 0.314; that for RVHC, 0.965.
For RVHY the value was 0.481; for LVSM, not above 0.2.
LKVQ: the “one-hybrid fitness for binding parS DNA” value was not above 0.2.
With LEMF, the “one-hybrid fitness for binding parS DNA” value was not above 0.2.
For FCHS the value was not above 0.2; for SKPK, not above 0.2; for RMIL, not above 0.2.
The result for RMIM reads 0.324.
On to RMPF, for which the “one-hybrid fitness for binding parS DNA” value is not above 0.2.
Consider RSPC, for which the “one-hybrid fitness for binding parS DNA” value was found to be 0.421.
For RMIC the value was 0.926.
For RPPC the value was not above 0.2; for RCPC, 0.698.
The result for RMPC reads 0.725; that for RMPP, not above 0.2; that for EAKD, not above 0.2.
Turning to TVNA, the “one-hybrid fitness for binding parS DNA” value was not above 0.2.
For CNTL the value was not above 0.2; for RLVN, 0.4.
RLVS: the “one-hybrid fitness for binding parS DNA” value was found to be 1.03.
The result for RLKS reads 0.851; that for RLKD, not above 0.2; that for RLVH, 0.223.
Consider RLKN, for which the “one-hybrid fitness for binding parS DNA” value was found to be 0.458.
For AHEK the value was not above 0.2; for MWPC, not above 0.2; for LAAP, not above 0.2.
On to QDYS, for which the “one-hybrid fitness for binding parS DNA” value was not above 0.2.
The result for QTCI reads not above 0.2.
For PSAR the value was not above 0.2; for HTSF, not above 0.2.
The result for AANC reads not above 0.2; that for RVPG, 0.691.
In the case of RVPQ, the “one-hybrid fitness for binding parS DNA” value was not above 0.2.
The result for RVIK reads not above 0.2.
The result for RVIM reads 0.261; that for RVIG, 0.904.
With RVPR, the “one-hybrid fitness for binding parS DNA” value was not above 0.2.
For HAGS the value was not above 0.2; for VNPV, not above 0.2; for WRYW, not above 0.2.
For TQTI the value was not above 0.2; for FACF, not above 0.2.
The result for RMPN reads 0.262.
Turning to RMID, the “one-hybrid fitness for binding parS DNA” value is not above 0.2.
The result for RMPS reads 0.889; that for RMPD, not above 0.2; that for RMIS, 0.997.
For RMIN the value was 0.327.
For FTGR the value was not above 0.2.
Consider QRNV, for which the “one-hybrid fitness for binding parS DNA” value was not above 0.2.
For PRGY the value was not above 0.2; for VCNT, not above 0.2; for KCVG, not above 0.2.
Turning to DLRC, the “one-hybrid fitness for binding parS DNA” value is not above 0.2.
For PRLY, the “one-hybrid fitness for binding parS DNA” value was not above 0.2.
Regarding RWES, the “one-hybrid fitness for binding parS DNA” value worked out at 0.712.
For RWEA the value was 0.301; for RWEN, not above 0.2; for RWEI, not above 0.2.
The result for RWEG reads 0.563.
RWEM: the “one-hybrid fitness for binding parS DNA” value was not above 0.2.
For RWEC the value was 0.556; for RWEF, not above 0.2; for RWEK, not above 0.2.
The result for DQQE reads not above 0.2.
On to CPRM, for which the “one-hybrid fitness for binding parS DNA” value is not above 0.2.
For KRDI the value was not above 0.2; for DGLW, not above 0.2.
For SLYE the value was not above 0.2.
For NVQI the value was not above 0.2; for QQQV, not above 0.2; for WSWS, not above 0.2.
Regarding QFTQ, the “one-hybrid fitness for binding parS DNA” value is not above 0.2.
The result for VLWE reads not above 0.2; that for PVLP, not above 0.2; that for RYDN, 0.407.
The result for RYNS reads 0.872.
For the variant RYND, the “one-hybrid fitness for binding parS DNA” value was found to be 0.213.
For RYDD the value was not above 0.2; for RYNH, not above 0.2.
For RYDS the value was 0.987.
For EDLC the value was not above 0.2; for ANQD, not above 0.2; for TARG, not above 0.2.
For the variant KMSG, the “one-hybrid fitness for binding parS DNA” value was not above 0.2.
The result for RYET reads 0.772; that for RYEN, 0.348.
For RYES the value was 0.975; for RYEF, 0.236; for RYEH, not above 0.2.
The result for RYEK reads not above 0.2.
In the case of RYEC, the “one-hybrid fitness for binding parS DNA” value came to 0.926.
The result for RYEY reads 0.434; that for RYEP, not above 0.2.
For RYEM the value was 0.275; for RYEG, 0.901; for RYED, not above 0.2.
For PNCQ the value was not above 0.2; for QNHC, not above 0.2; for RNEA, 0.253.
On to CLSL, for which the “one-hybrid fitness for binding parS DNA” value was not above 0.2.
The result for SSKF reads not above 0.2.
As to VNMC, the “one-hybrid fitness for binding parS DNA” value was not above 0.2.
The result for RMAC reads 0.994.
The result for RMAK reads not above 0.2.
For RMAF the value was 0.253.
Regarding RMFC, the “one-hybrid fitness for binding parS DNA” value amounted to 0.966.
The result for RMFR reads not above 0.2; that for RMFN, 0.459; that for MTRT, not above 0.2.
For LSYV the value was not above 0.2; for LACS, not above 0.2; for RKNN, 0.327.
The result for RKNS reads 0.766; that for RKNH, not above 0.2.
Take RKDP: the “one-hybrid fitness for binding parS DNA” value was not above 0.2.
Regarding RKDD, the “one-hybrid fitness for binding parS DNA” value is not above 0.2.
The result for RKDS reads 0.886; that for QQTE, not above 0.2.
As for TVLW, the “one-hybrid fitness for binding parS DNA” value was not above 0.2.
For QYWT the value was not above 0.2; for AHYS, not above 0.2.
For RWAC the value was 0.721; for RWAP, not above 0.2; for RWFC, 0.6.
Turning to RWFM, the “one-hybrid fitness for binding parS DNA” value is not above 0.2.
For RWFR the value was not above 0.2.
For RWAH the value was not above 0.2; for HYMG, not above 0.2.
Consider CCLT, for which the “one-hybrid fitness for binding parS DNA” value was not above 0.2.

For the origin of these results see a collection of fitness landscapes (doi:10.1016/j.celrep.2020.107928).
